TGFb inhibitor – TGF-b pathway inhibition; 410,000 compounds, 1.2% hits; Potency, µM (top dose mostly 46.1 µM), without a hit: at the highest dose activity, negative = inhibition, most hits filed as inhibitors; HepG2 CAGA-GFP TGF-b/SMAD3 reporter, GFP fluorescence, 18 h; TGF-beta stimulated, 500 pg/mL final; also: % is scaled to controls: 0 for no effect and ±100 for the full control effect; nearly all actives have a fitted effect of over 65% in size
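Read-out: total well GFP (ex488/em500-530) summed from mean per-cell fluorescence. Cells: HEPG2 CAGA-GFP, 1% FBS DMEM, 18 h at 37 degrees C with 500 pg/mL final TGF-beta. Unstimulated wells served as the full-inhibition control; stimulated DMSO wells = 0%.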
Anesthetic bind – candidate novel general anesthetic via apoferritin binding; P02791; apoferritin/1-aminoanthracene competitive binding, fluorescence; Potency, µM (top dose mostly 77.5 µM), for inactives: top-dose activity change, negative = displacement, hits mostly inhibitors; 350,000 compounds, 0.074% hits; also: % is scaled to controls: 0 for no effect and ±100 for the full control effect; nearly all actives have a fitted effect of over 20% in size
Target sequence (P02791 2-175 limits assumed): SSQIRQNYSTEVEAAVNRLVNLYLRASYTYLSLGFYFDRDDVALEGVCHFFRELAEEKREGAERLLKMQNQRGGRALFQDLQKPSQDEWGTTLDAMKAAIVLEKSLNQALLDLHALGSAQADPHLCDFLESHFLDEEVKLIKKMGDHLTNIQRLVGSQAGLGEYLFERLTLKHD
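Steps: apoferritin (10 uM) was premixed with half-saturated 1-AMA in PBS, compounds were pin-transferred, plates stood 10 min at room temperature, fluorescence was read at 380/535 nm, and curves were fitted with a Hill equation.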
ATXN2 expr inh – reduces ATXN2 reporter expression in HEK-293 cells; HEK-293 ATXN2-luciferase reporter, luminescence, 24 h; Potency, µM (doses to about 57 µM), for the others: at the highest dose activity change, negative = inhibition, usual class: inhibitors; 360,000 compounds, 0.72% hits; AID 1745845; also: % is scaled to controls: 0 for no effect and ±100 for the full control effect; nearly all actives have a fitted effect of over 55% in size
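ATXN2-luciferase reporter cells (luciferase flanked by upstream and downstream ATXN2 gene portions) were treated 24 h at 37 °C with compounds at up to 57 uM. SteadyGlo luminescence gave expression; GF-AFC fluorescence gave viability.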
HepG2 tox-1 – counter-screen for TGF-b inhibitors: cytotoxicity in HepG2 cells; HepG2 CAGA-GFP viability, ATP luminescence, 18 h; Potency, µM (titrated, usually from 46.1 µM), for the others: at the highest dose activity change, negative = cytotoxicity, actives largely listed as cytotoxic; 410,000 compounds, 0.76% hits
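CellTiter-Glo luminescence gave cytotoxicity after 18 hours at 37 degrees C. The cells were HepG2 CAGA-GFP in 1% FBS DMEM, stimulated with 500 pg/mL TGF-beta after compound addition. %Activity was normalised to no-cell wells (complete cell-killing) and DMSO (no toxicity), and curves were fitted and classified.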
ATXN viability – reduces viability in counter-screen for ATXN expression inhibitors; 400,000 compounds, 0.49% hits; Potency, µM (titrated, usually from 56.7 µM), actives largely listed as cytotoxic; AID 651635; S2 cells (HEK-293 line with an ATXN2-luciferase reporter) viability, CellTiter-Fluor protease fluorescence, 24 h; also: nearly all actives have a fitted effect of over 40% in size
TGFb confirm – TGF-b pathway inhibition, cherry-pick retest. Potency, µM (doses to about 46.1 µM), for the others: top-dose activity, negative = inhibition, actives largely listed as inhibitors. AID 720534. 1,600 compounds, 63% hits. shares compounds with TGFb inhibitor. HepG2 CAGA-GFP TGF-b reporter, GFP fluorescence, 18 h; cells stimulated with TGF-beta, 500 pg/mL; also: % is scaled to controls: 0 for no effect and ±100 for the full control effect; nearly all actives have a fitted effect of over 65% in size
HepG2 tox-2 – HepG2 cytotoxicity, TGF-b inhibitor counterscreen; Potency, µM (highest dose often 46.1 µM), for inactives: at the top dose activity, negative = cytotoxicity, actives largely listed as inhibitors; HepG2 CAGA-GFP viability, ATP luminescence, 18 h; cells stimulated with TGF-beta, 500 pg/mL; shares compounds with TGFb inhibitor; 1,600 compounds, 27% hits; also: % is scaled to controls: 0 for no effect and ±100 for the full control effect; nearly all actives have a fitted effect of over 70% in size
CCL64 TGFb inh – blocks TGF-b signaling in CCL64 reporter cells | shares compounds with TGFb inhibitor | CCL64 CAGA-GFP reporter, TGF-b stimulated, GFP fluorescence, 18 h | Potency, µM (doses to about 46.1 µM), for inactives: at the top dose activity, negative = inhibition, hits mostly inhibitors | 1,600 compounds, 41% hits; also: nearly all actives have a fitted effect of over 65% in size
TGFb COP inh – blocks TGF-b signaling in HepG2 COP reporter; shares compounds with TGFb inhibitor; 1,600 compounds, 3% hits; Potency, µM (titrated, usually from 46.1 µM), for the others: at the top dose activity, negative = inhibition, hits mostly inhibitors; HepG2 COP-GFP TGF-b reporter, GFP fluorescence, 18 h; cells stimulated by added recombinant TGF-beta; also: nearly all actives have a fitted effect of over 70% in size
Active calls of the source: *; i = inactive; u = inconclusive; x = not tested or not shown; [ ] = dose if it differs, or a comment. Hits are enriched below; roughly 2.4% of the tested compounds scored in any of these assays. Calls follow the shape of the dose curve; as a rule, active = well fitted curve in the direction sought with a large enough effect; inconclusive = small, poorly fitted or top-dose-only effect, or another doubt; inactive = no such curve, though single readings can be large; an effect the other way counts as inactive or inconclusive. Potency is read from the fitted curve at half-maximal effect.

SMILES	TGFb inhibitor	Anesthetic bind	ATXN2 expr inh	HepG2 tox-1	ATXN viability	TGFb confirm	HepG2 tox-2	CCL64 TGFb inh	TGFb COP inh
O=[N+]([O-])c1ccc(N/N=C/c2cccnc2)cc1	10µM*	-18%	-1%	-14%	i	10µM*	u	5%	27%
Cc1ccc(C(=O)NCC(=O)OCC(=O)N(CC(C)C)c2c(N)n(Cc3ccccc3)c(=O)[nH]c2=O)cc1C	1%	x	5%	3%	i	x	x	x	x
COc1ccc[n+](CC(=O)c2ccc(F)cc2)c1	-1%	x	x	0%	x	x	x	x	x
COc1cc(O)cc(O)c1C(=O)/C=C/c1ccccc1	14µM*	-19%	u	-29%	u	21µM*	u	u	21%
CCOc1ccc(NS(=O)(=O)c2ccc3[nH]cc(C(=O)NCc4ccccc4)c(=O)c3c2)cc1	-12%	u	-2%	-25%	i	x	x	x	x
Oc1ccc(C[C@H]2CNC(=S)N2CC2CCCN2C[C@H](Cc2ccc(O)cc2)N2C[C@H](Cc3ccc(O)cc3)N(CC3CCCCC3)C2=S)cc1 (stereo not given in full)	10µM*	x	0%	-23%	u	5.2µM*	12µM*	5.8µM*	u
O=C(O)c1ccc(S(=O)(=O)N2CCCc3ccccc32)cc1	13%	12%	7%	5%	i	x	x	x	x
CC(C)CNc1nc(C#N)nc(Nc2ccccc2)n1	x	0%	x	x	x	x	x	x	x
COc1cc(Cl)c(CN2CCOc3ccc(CN4CCCCC4CO)cc3C2)cc1OC (stereo not given)	x	x	x	x	i	x	x	x	x
CCC(=O)Nc1cccc(C(=O)/C=C/c2cc(Br)ccc2OC)c1	3.5µM*	u	16µM*	11µM*	18µM*	3.7µM*	7.3µM*	3.7µM*	u
O=C(Nc1cccc(-n2cnnn2)c1)c1cc(Cl)ccc1Cl	16µM*	-4%	-4%	-27%	i	u	u	-6%	30%
Cc1cc(Br)ccc1NC(=O)COC(=O)c1ccccc1OCC(=O)N(C)C	-8%	x	x	1%	x	x	x	x	x
Cn1c(=O)c2c(nc(NCc3ccco3)n2C)n(C)c1=O	0%	4%	4%	8%	i	x	x	x	x
Cc1ccc(N2CCN(C(=O)c3ccccc3Br)CC2)c(C)c1	3%	7%	-4%	-10%	i	x	x	x	x
O=C(C(=Cc1ccc(F)cc1)C(=O)c1ccccc1)c1ccccc1	8.9µM*	x	0%	-16%	i	3.7µM*	u	13µM*	27%
Cc1cccc(/C=C/C(=O)c2ccc([N+](=O)[O-])o2)c1	2.2µM*	x	10µM*	10µM*	10µM*	3.3µM*	5.2µM*	2.1µM*	u

Assay outcomes as filed in PubChem.
